Consider 31 sequences from article PMC3315485, “Probing the Informational and Regulatory Plasticity of a Transcription Factor DNA–Binding Domain”.

Positions count from the first letter of the chain named.

In the first experiment the target is T1, MarA RQR (Escherichia coli, UniProt P0ACH5 1-127, W40R).
T1 sequence: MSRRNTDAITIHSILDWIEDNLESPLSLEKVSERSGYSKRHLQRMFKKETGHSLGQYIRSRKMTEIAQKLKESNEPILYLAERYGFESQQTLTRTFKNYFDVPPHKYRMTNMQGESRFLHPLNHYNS
Briefly: MITOMI; MITOMI, 295 K (22 C); buffer, salt and pH not stated in the material; high values mean tight binding. The conditions noted are these: protein: ivt; label: fluorescent; dsDNA, one strand shown. An outline of the steps:
(§1)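 Association constants were determined by MITOMI and are expressed for each site relative to the site with the highest affinity for the same protein variant. The MarA protein variants were made with the RTS E. coli HY kit by in vitro transcription and translation and labelled through addition of tRNA-lys-bodipy-fl. Testing covered 64 synthesized mar binding site variants, with fluorescence read on Genepix at 295K.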
As to ATGCAACGTTTTGCTAAAT, the binding signal is 0.142 Ka relative to the best site of the variant.

The next experiment has as its target T2, MarA RTR (Escherichia coli, UniProt P0ACH5 1-127, W40R;Q43T).
T2 sequence: T1 sequence with Q43T
The description is as above. The conditions noted are these: protein: ivt; label: fluorescent; dsDNA, one strand shown. An outline of the steps:
as §1
On to ATGCCTCGTTTTGCTAAAT, for which the binding signal was 0.235 Ka relative to the best site of the variant.

For the sequence ATGACGCGTTTTGCTAAAT, the binding signal was 0.382 Ka relative to the best site of the variant.

As for ATGAGGCGTTTTGCTAAAT, the binding signal was 0.212 Ka relative to the best site of the variant.

In the case of ATGGCCCGTTTTGCTAAAT, the binding signal was 1 Ka relative to the best site of the variant.

For the sequence ATGAGCCGTTTTGCTAAAT, the binding signal was 0.27 Ka relative to the best site of the variant.

Consider ATGTTTCGTTTTGCTAAAT, for which the binding signal was 0.716 Ka relative to the best site of the variant.

For the sequence ATGTGGCGTTTTGCTAAAT, the binding signal is 0.165 Ka relative to the best site of the variant.

As for ATGGTACGTTTTGCTAAAT, the binding signal is 0.222 Ka relative to the best site of the variant.

Regarding ATGGACCGTTTTGCTAAAT, the binding signal was 0.154 Ka relative to the best site of the variant.

Consider ATGTATCGTTTTGCTAAAT, for which the binding signal was 0.902 Ka relative to the best site of the variant.

In the case of ATGTGACGTTTTGCTAAAT, the binding signal is 0.173 Ka relative to the best site of the variant.

ATGAAGCGTTTTGCTAAAT: the binding signal was 0.204 Ka relative to the best site of the variant.

ATGATGCGTTTTGCTAAAT: the binding signal was 0.243 Ka relative to the best site of the variant.

ATGGAACGTTTTGCTAAAT: the binding signal was 0.23 Ka relative to the best site of the variant.

In the case of ATGCCACGTTTTGCTAAAT, the binding signal was 0.223 Ka relative to the best site of the variant.

On to ATGCGGCGTTTTGCTAAAT, for which the binding signal is 0.255 Ka relative to the best site of the variant.

On to ATGAGTCGTTTTGCTAAAT, for which the binding signal was 0.173 Ka relative to the best site of the variant.

As to ATGGCTCGTTTTGCTAAAT, the binding signal is 0.904 Ka relative to the best site of the variant.

For the sequence ATGGTCCGTTTTGCTAAAT, the binding signal is 0.146 Ka relative to the best site of the variant.

With ATGATTCGTTTTGCTAAAT, the binding signal was 0.208 Ka relative to the best site of the variant.

On to ATGCACCGTTTTGCTAAAT, for which the binding signal was 0.202 Ka relative to the best site of the variant.

With ATGCGTCGTTTTGCTAAAT, the binding signal was 0.153 Ka relative to the best site of the variant.

ATGAACCGTTTTGCTAAAT: the binding signal was 0.204 Ka relative to the best site of the variant.

On to ATGCGACGTTTTGCTAAAT, for which the binding signal is 0.24 Ka relative to the best site of the variant.

As for ATGTCCCGTTTTGCTAAAT, the binding signal is 0.848 Ka relative to the best site of the variant.

As for ATGACTCGTTTTGCTAAAT, the binding signal is 0.469 Ka relative to the best site of the variant.

Turning to ATGTGTCGTTTTGCTAAAT, the binding signal is 0.231 Ka relative to the best site of the variant.

On to ATGCTCCGTTTTGCTAAAT, for which the binding signal was 0.201 Ka relative to the best site of the variant.

In the case of ATGGGCCGTTTTGCTAAAT, the binding signal was 0.196 Ka relative to the best site of the variant.

Consider ATGGGTCGTTTTGCTAAAT, for which the binding signal is 0.203 Ka relative to the best site of the variant.

For the sequence ATGCAACGTTTTGCTAAAT, the binding signal is 0.188 Ka relative to the best site of the variant.

The target in a further experiment is T3, MarA SAR (Escherichia coli, UniProt P0ACH5 1-127, W40S;Q43A).
T3 sequence: T1 sequence with R40S, Q43A
Described as above. The conditions noted are these: protein: ivt; label: fluorescent; dsDNA, one strand shown. The gist of the method:
as §1
With ATGCCTCGTTTTGCTAAAT, the binding signal is 0.486 Ka relative to the best site of the variant.

Consider ATGACGCGTTTTGCTAAAT, for which the binding signal is 0.905 Ka relative to the best site of the variant.

With ATGAGGCGTTTTGCTAAAT, the binding signal was 0.726 Ka relative to the best site of the variant.

In the case of ATGGCCCGTTTTGCTAAAT, the binding signal was 0.552 Ka relative to the best site of the variant.

In the case of ATGAGCCGTTTTGCTAAAT, the binding signal is 1 Ka relative to the best site of the variant.

Consider ATGTTTCGTTTTGCTAAAT, for which the binding signal was 0.21 Ka relative to the best site of the variant.

Regarding ATGTGGCGTTTTGCTAAAT, the binding signal is 0.152 Ka relative to the best site of the variant.

For ATGGTACGTTTTGCTAAAT, the binding signal was 0.797 Ka relative to the best site of the variant.

On to ATGGACCGTTTTGCTAAAT, for which the binding signal is 0.573 Ka relative to the best site of the variant.

On to ATGTATCGTTTTGCTAAAT, for which the binding signal is 0.221 Ka relative to the best site of the variant.

On to ATGTGACGTTTTGCTAAAT, for which the binding signal was 0.165 Ka relative to the best site of the variant.

For ATGAAGCGTTTTGCTAAAT, the binding signal is 0.677 Ka relative to the best site of the variant.

In the case of ATGATGCGTTTTGCTAAAT, the binding signal is 0.854 Ka relative to the best site of the variant.

Turning to ATGGAACGTTTTGCTAAAT, the binding signal was 0.646 Ka relative to the best site of the variant.

In the case of ATGCCACGTTTTGCTAAAT, the binding signal was 0.379 Ka relative to the best site of the variant.

Regarding ATGCGGCGTTTTGCTAAAT, the binding signal was 0.379 Ka relative to the best site of the variant.

Take ATGAGTCGTTTTGCTAAAT: the binding signal was 0.944 Ka relative to the best site of the variant.

As to ATGGCTCGTTTTGCTAAAT, the binding signal was 0.656 Ka relative to the best site of the variant.

With ATGGTCCGTTTTGCTAAAT, the binding signal was 0.98 Ka relative to the best site of the variant.

For the sequence ATGATTCGTTTTGCTAAAT, the binding signal was 0.807 Ka relative to the best site of the variant.

With ATGCACCGTTTTGCTAAAT, the binding signal was 0.497 Ka relative to the best site of the variant.

Turning to ATGCGTCGTTTTGCTAAAT, the binding signal was 0.552 Ka relative to the best site of the variant.

Turning to ATGAACCGTTTTGCTAAAT, the binding signal was 0.776 Ka relative to the best site of the variant.

With ATGCGACGTTTTGCTAAAT, the binding signal is 0.43 Ka relative to the best site of the variant.

Take ATGTCCCGTTTTGCTAAAT: the binding signal was 0.233 Ka relative to the best site of the variant.

Regarding ATGACTCGTTTTGCTAAAT, the binding signal is 0.657 Ka relative to the best site of the variant.

As to ATGTGTCGTTTTGCTAAAT, the binding signal was 0.282 Ka relative to the best site of the variant.

ATGCTCCGTTTTGCTAAAT: the binding signal is 0.548 Ka relative to the best site of the variant.

For ATGGGCCGTTTTGCTAAAT, the binding signal is 0.575 Ka relative to the best site of the variant.

Take ATGGGTCGTTTTGCTAAAT: the binding signal is 0.534 Ka relative to the best site of the variant.

Regarding ATGCAACGTTTTGCTAAAT, the binding signal is 0.461 Ka relative to the best site of the variant.
